Experimental data published in PubChem BioAssay (NCATS).
Results filed as inconclusive are left out. Calls of active or inactive are those of the source. Calls come from the whole dose curve; as a rule, active = well fitted cell-killing curve with a large enough effect; inconclusive = small, poorly fitted or top-dose-only effect, or effect the other way; inactive = flat fitted curve, though single readings scatter. *1 amine or outer side, *2 acyl side, *3 side chain or, on linkers, in order; H or OH if unused. Where a SMILES comes first, the peptide text is derived from it. Bridges are numbered along the chain shown (N, C = ends). [ ]: non-standard residue; d: D form. The star is where a group is joined. pTerphenylCO(4''-OnC5H11) = CCCCCOc1ccc(-c2ccc(-c3ccc(C(=O)*)cc3)cc2)cc1; Orn(4R-OH,5R-OH) = O=C([C@H](C[C@@H](O)[C@@H](O)N[*:3])N[*:1])[*:2]; hTyr(3S-OH,4S-OH) = N[C@H](C(=O)O)[C@H](O)[C@@H](O)c1ccc(O)cc1; Pro(3S-OH,4S-Me) = C[C@H]1CN[C@H](C(=O)O)[C@H]1O; Hyp = O=C(O)[C@@H]1C[C@@H](O)CN1

What was measured:
Assay in all cases: Primary qHTS to identify gynecologic anti-cancer compounds using libraries of approved drugs and bioactive compounds (AID 1345084); note: nearly all actives have a fitted effect of over 55% in size
[1] = test system: C33A; conditions: Gynecologic cancer cell panel viability, ATPlite luminescence, 48 h; series mostly up to 57.5 µM
In short: (§1)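 48 h compound exposure at 37 C, 5% CO2; five-point qHTS. ATPlite luminescence readout of cell ATP.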

[2] = test system: CAOV3; conditions: Gynecologic cancer cell panel viability, ATPlite luminescence, 48 h; series mostly up to 57.5 µM
In short: as §1

[3] = test system: CASKI; conditions: Gynecologic cancer cell panel viability, ATPlite luminescence, 48 h; series mostly up to 57.5 µM
In short: as §1

[4] = test system: Es-2; conditions: Gynecologic cancer cell panel viability, ATPlite luminescence, 48 h; series mostly up to 57.5 µM
In short: as §1

[5] = test system: HeLa; conditions: Gynecologic cancer cell panel viability, ATPlite luminescence, 48 h; series mostly up to 57.5 µM
In short: as §1

[6] = test system: Hek293T; conditions: Gynecologic cancer cell panel viability, ATPlite luminescence, 48 h, control line for the selectivity index; series mostly up to 57.5 µM
In short: as §1

[7] = test system: JEG-3; conditions: Gynecologic cancer cell panel viability, ATPlite luminescence, 48 h; series mostly up to 57.5 µM
In short: as §1

[8] = test system: OV90; conditions: Gynecologic cancer cell panel viability, ATPlite luminescence, 48 h; series mostly up to 57.5 µM
In short: as §1

[9] = test system: PA-1; conditions: Gynecologic cancer cell panel viability, ATPlite luminescence, 48 h; series mostly up to 57.5 µM
In short: as §1

[10] = test system: SKOV3; conditions: Gynecologic cancer cell panel viability, ATPlite luminescence, 48 h; series mostly up to 57.5 µM
In short: as §1

[11] = test system: Tov-21-G; conditions: Gynecologic cancer cell panel viability, ATPlite luminescence, 48 h; series mostly up to 57.5 µM
In short: as §1

[12] = test system: Tov112D; conditions: Gynecologic cancer cell panel viability, ATPlite luminescence, 48 h; series mostly up to 57.5 µM
In short: as §1

Measured: Potency

CC[C@H]1OC(=O)[C@H](C)[C@@H](O[C@H]2C[C@@](C)(OC)[C@@H](O)[C@H](C)O2)[C@H](C)[C@@H](O[C@H]2O[C@H](C)C[C@H](N(C)C)[C@H]2O)[C@](C)(O)C[C@@H](C)C(=O)[C@H](C)[C@@H](O)[C@]1(C)O
inactive: all assays above

Cc1cc2c(cc1N1C(=O)c3cccc4c(CCCO)ccc(c34)C1=O)n(C)c(=O)n2C
inactive: all assays above

O=C(NCCCc1ccccc1)C1CCC(CNS(=O)(=O)c2cccc3nsnc23)CC1 (configuration not stated)
inactive: all assays above

CCCCCOc1ccc(-c2ccc(-c3ccc(C(=O)N[C@H]4C[C@@H](O)[C@@H](O)NC(=O)[C@@H]5[C@@H](O)[C@@H](C)CN5C(=O)[C@H]([C@@H](C)O)NC(=O)[C@H]([C@H](O)[C@@H](O)c5ccc(O)cc5)NC(=O)[C@@H]5C[C@@H](O)CN5C(=O)[C@H]([C@@H](C)O)NC4=O)cc3)cc2)cc1 ({pTerphenylCO(4''-OnC5H11)}-[Orn(4R-OH,5R-OH)]T[Hyp][hTyr(3S-OH,4S-OH)]T[Pro(3S-OH,4S-Me)]; lactam 1-C)
inactive: all assays above

COc1ccncc1C(=O)NC(=O)Nc1ccc(-c2ccccc2)c(C(F)(F)F)c1
inactive: all assays above

CCCC(CCC)C(=O)NCc1ccc2c(cnn2-c2ccccc2OC)c1
inactive: all assays above

Cc1cn2cc(C(=O)N(C)CCO)cc(NC3CCOc4cccc(C)c43)c2n1 (configuration not stated)
inactive: all assays above

O=[N+]([O-])c1cn2c(n1)OC[C@@H](OCc1ccc(-c3ccc(OC(F)(F)F)cc3)nc1)C2
inactive: all assays above

C=C1C(=O)OC2CC3(C)C(O)C(=O)C=C(C)C3CC12 (configuration not stated)
inactive: all assays above

COc1c2c(nc3occc13)C(CC=C(C)C)(OC)C(O)CC2 (configuration not stated)
inactive: all assays above

C#CCNCc1cc2cc(OCc3ccccc3)ccc2[nH]1
inactive: all assays above

COc1ccc(Sc2ccc(NC(=O)c3ccccc3Cl)cc2C#N)cc1
inactive: all assays above

CN(C)N(C)C(=O)[C@@]1(Cc2ccccc2)CCCN(C(=O)[C@@H](Cc2c[nH]c3ccccc23)NC(=O)C(C)(C)N)C1
inactive: all assays above

O=C1COc2nccc(-c3ccccc3F)c2CN1Cc1cc(C(F)(F)F)cc(C(F)(F)F)c1
inactive: all assays above

CC[C@H](C)/C=C(C)/C=C/C1=CC2=C(Cl)C(=O)[C@](C)(O)[C@H](OC(C)=O)[C@H]2CO1
inactive: all assays above

Cc1nc(C(=O)N2CCC[C@H]2Cc2nnc(-c3ccccc3)o2)c(-c2ccccc2F)s1
inactive: all assays above
